Compound activity (PubChem)
Many of the other results were omitted from the sample, so hits are more common in it than they were.
Tb PYK inh = blocks Trypanosoma brucei pyruvate kinase | Q57TT1 | TbPYK enzyme, Kinase-Glo Plus ATP luminescence, 45 min | Potency, µM (doses to about 76.8 µM), inactives show at the highest dose activity, negative = inhibition, actives largely listed as inhibitors | hit rate 0.12% among 410,000 | AID 624173; note: potency is the fitted concentration of half-maximal effect; % is set by controls: 0 for no effect and ±100 for the full control effect; nearly all actives have a fitted effect of over 50% in size
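Luminescence from Kinase-Glo Plus, added after a 45-minute room-temperature reaction, served as the end-point read-out. The enzyme and substrate were preincubated with compound before ADP (130 uM final) initiated turnover. Concentration-effect curves came from normalized qHTS data.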
LmPK inh = blocks Leishmania mexicana pyruvate kinase activity | purified LmPK, Kinase-Glo ATP luminescence, 1 h | Q27686 | hit rate 0.37% among 290,000 | Potency, µM (top dose mostly 57.5 µM), for inactives: at the top dose activity change, negative = inhibition, actives largely listed as inhibitors; note: potency is the fitted concentration of half-maximal effect; % is set by controls: 0 for no effect and ±100 for the full control effect
Target sequence (Q27686 whole entry, looked up): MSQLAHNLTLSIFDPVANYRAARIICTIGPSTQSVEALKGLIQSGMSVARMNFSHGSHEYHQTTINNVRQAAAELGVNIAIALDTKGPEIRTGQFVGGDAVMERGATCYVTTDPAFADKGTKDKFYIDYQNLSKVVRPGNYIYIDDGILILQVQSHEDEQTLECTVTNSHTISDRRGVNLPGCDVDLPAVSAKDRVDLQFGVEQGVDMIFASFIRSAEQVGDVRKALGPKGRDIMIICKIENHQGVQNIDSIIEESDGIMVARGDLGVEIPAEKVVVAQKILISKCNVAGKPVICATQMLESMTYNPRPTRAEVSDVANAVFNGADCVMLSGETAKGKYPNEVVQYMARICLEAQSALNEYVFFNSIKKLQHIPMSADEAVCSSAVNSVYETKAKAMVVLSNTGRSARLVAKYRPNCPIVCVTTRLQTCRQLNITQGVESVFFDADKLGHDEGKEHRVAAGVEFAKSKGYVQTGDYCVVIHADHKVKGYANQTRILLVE
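Purified LmPK (0.1 nM) with 0.5 mM PEP and 0.1 mM ADP in imidazole buffer pH 7.2 with MgCl2/KCl, 1 h at room temperature. ATP formed was read by luciferase luminescence and normalized to no-enzyme and uninhibited controls.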
Sm TGR block = blocks Schistosoma mansoni thioredoxin glutathione reductase; Q962Y6; purified TGR, DTNB reduction, TNB absorbance 405 nm; Potency, µM (doses to about 114 µM), for the others: at the highest dose activity change, negative = inhibition, hits mostly inhibitors; AID 485364; hit rate 3% among 360,000; note: potency is the fitted concentration of half-maximal effect; % is set by controls: 0 for no effect and ±100 for the full control effect; nearly all actives have a fitted effect of over 60% in size
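First, TGR (20 nM dispensed) and NADPH were mixed with compound. Second, a 15 min room-temperature incubation followed. Third, further NADPH and then DTNB were added to start the reaction. Finally, TNB absorbance was monitored kinetically.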
Giardia FBPA inh = Giardia lamblia aldolase inhibition. hit rate 0.71% among 290,000. Potency, µM (highest dose often 59.6 µM), for inactives: at the highest dose activity, negative = inhibition, hits mostly inhibitors. A8B2U2. AID 2451. purified Giardia FBPA; note: potency is the fitted concentration of half-maximal effect; % is set by controls: 0 for no effect and ±100 for the full control effect; nearly all actives have a fitted effect of over 55% in size
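Giardia FBPA (40 nM reagent) was preincubated 10 min at RT with compound (up to 57.5 uM final), then substrate plus GAPDH/TPI/NAD/arsenate coupling system with diaphorase/resazurin was added; resorufin fluorescence (525/598 nm) was read after 20 min.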
Shiga toxin inh = inhibitors of Shiga toxin in Vero cells; Vero cells, Shiga toxin protein synthesis inhibition reporter; hit rate 9.2% among 290,000; AID 2315; inhibition, % at 38.7 µM; in the data active = inhibition mostly above about 28%, no sharp cut-off; inactive = mostly below about 43%; note: 0% is about no effect
CHX counter = counter-screen hit for Shiga toxin inhibitors, cycloheximide | cell reporter, cycloheximide protein synthesis inhibition counterscreen | max response, % | hit rate 12% among 300,000 | AID 2314; in the data active = max response mostly above about 13%, no sharp cut-off; inactive = mostly below about 14%; note: read at 38.3 µM for the half of the compounds with a filed dose; 0% is about no effect
Starred values were filed as active, the others as inactive; ? = inconclusive; . = no result given; [ ] = remark or other dose. Unless noted, calls come from the whole dose curve; as a rule, active = well fitted curve in the direction sought with a large enough effect; inconclusive = small, poorly fitted or top-dose-only effect, or another doubt; inactive = no such curve, though single readings can be large; an effect the other way counts as inactive or inconclusive.

SMILES	Tb PYK inh	LmPK inh	Sm TGR block	Giardia FBPA inh	Shiga toxin inh	CHX counter
COc1ccc(-c2cc(C(=O)NC(C)c3ccccn3)c3ccccc3n2)cc1OC (configuration not stated)	5%	.	-12%	.	.	.
Cc1ccc(C(=O)n2nc(C)c(S(=O)(=O)N3CCCCCC3)c2C)cc1C	2%	.	1%	.	.	.
COc1ccc(-c2nc3sc(CCNC(=O)Cc4ccc(F)cc4)c(C)n3n2)cc1	4%	.	8%	.	.	.
CCc1ccc(NC(=O)CCS(=O)(=O)c2ccc3c(c2)n(C)c(=O)c(=O)n3C)cc1	-3%	.	-7%	.	.	.
COc1cccc(N=CC2=C(O)CC(C)(C)CC2=O)c1	-4%	-8%	-4%	0%	24	13*
Cc1ccc(C)c(NC(=S)NNC(=O)c2ccc(Br)o2)c1	-3%	0%	12%	6%	70*	16*
CCOC(=O)C1(Cc2cccc(Cl)c2)CCCN(C(=O)CCSC)C1 (configuration not stated)	1%	-3%	0%	3%	29	22*
CC(C)N(C(=O)Nc1ccc2nccnc2c1)C(C)C	0%	-1%	2%	3.5µM*	41	25
c1ccc(Nc2nnc(-c3cccc4ccccc34)o2)cc1	0%	0%	19%	-2%	54*	36*
COc1ccc(NC(=O)C2CC(c3c(F)cccc3Cl)=NO2)cc1 (configuration not stated)	6%	5%	-8%	-2%	.	18*
Cc1cc(C(=O)CSc2nnc(-c3ccco3)o2)c(C)n1-c1ccc2c(c1)OCCO2	-14%	12%	7%[11.4 µM]	-29%	7	4
O=C(C1=C(O)C(=O)N(CCN2CCOCC2)C1c1ccc(Cl)cc1)c1cc2ccccc2o1 (configuration not stated)	1%	10%	28µM*	.	1	12
COc1cccc2cc(C(=O)C3=C(O)C(=O)N(CCN4CCOCC4)C3c3ccc(C)o3)oc12 (configuration not stated)	9%	4%	28µM*	-20%	-9	5
CCCC(=O)N(Cc1cc(=O)[nH]c2ccccc12)c1ccccc1C	-4%	-9%	-17%	4%	-2	-5
Cc1ccccc1NC(=O)CCn1nc(-c2ccc(Cl)cc2)c2ccccc2c1=O	-1%	.	6%	.	.	.
CCC(=O)c1ccc2c(c1)N(CCCN1CCN(CCO)CC1)c1ccccc1S2	2%	.	.	.	.	.
Cc1ccc(OCC(=O)NCC(=O)OCc2cc(=O)n3nc(C)sc3n2)cc1	-2%	.	3%	.	.	.
O=C(c1ccc(F)cc1)N1c2nc(-c3ccco3)nn2C2(CCCCC2)[C@@H]2CCCC[C@@H]21	-7%	.	?	.	.	.
O=C1NC(c2cccc(Br)c2)=N/C1=C\c1ccco1	1%	3%	79µM*	?	86*	70*
CC(C)N1C(=O)CC(Nc2cccc3cccc(N)c23)C1=O (configuration not stated)	-11%	0%	?	?	1	0
CCN(CC)c1ccc(NC(=O)c2cncc(Br)c2)cc1	4%	-8%	1%	-11%	60*	43*
CCOc1cccc(C(=O)Nc2ccc(NC(=O)c3cc4ccccc4o3)c(OC)c2)c1	1%	-5%	2%	1%	2	-2
Cc1ccc(NC(=S)N2CCCCCC2)cc1	-4%	0%	20%	-10%	75*	37*
COc1ccc(C(C)=O)cc1COC(=O)c1cc(=O)c2ccccc2o1	-1%	-4%	1.8µM*	2%	1	-4
O=C(NCCc1csc(-c2cccc(F)c2)n1)c1ccccc1C(F)(F)F	3%	.	0%	.	.	.
SMILES	Tb PYK inh	LmPK inh	Sm TGR block	Giardia FBPA inh	Shiga toxin inh	CHX counter
O=C(CSc1nc2c(cnn2-c2ccc(F)cc2)c(=O)[nH]1)Nc1ccccc1C(F)(F)F	-12%	.	-15%	.	.	.
C/C(=N\NC(=O)CSCc1ccc(Cl)cc1)c1ccc(NC(=O)c2ccccc2)cc1	5%	0%	-8%	-1%	21	23*
O=C(N1CCN(Cc2ccc3c(c2)OCO3)CC1)C(Cl)(Cl)Cl	-2%	-1%	?	-9%	67*	17*
C/C(=N\S(=O)(=O)c1ccc(C)cc1)NC(=S)Nc1ccc(C)cc1	1%	-2%	?	?	118*	40*
COc1ccccc1N1CCN(Cc2ccc(F)cc2)CC1	-7%	0%	-18%	8%	15	-1
COc1ccccc1NC(=O)c1c(NCc2ccc(C)o2)sc2c1CCCCC2	?	.	2µM*	.	.	.
CCc1ccc(OCC(=O)Nc2cc3oc4ccccc4c3cc2OC)c(Br)c1	3%	.	-3%	.	.	.
CCN(CC)CC(=O)Nc1ccc(Oc2ccc(NC(=O)CN(CC)CC)cc2)cc1	-4%	2%	.	0%	2	7
